From PubChem BioAssay (NCI) come the findings set out here.

The panel holds about 83,000 compounds, 20% with a hit somewhere; the sample as a whole holds those more often.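 For each line, cells grew in 96-well plates with the test compound present at a single concentration for 48 hours.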 Values without a mark were called inactive. Activity calls are given as the source filed them. How the source made its calls: active means growth percent below 10; inactive means the rest.

Test systems include NCI-H23 lung; NCI-H226 lung; NCI-H322M lung; HOP-62 NSCLC; NCI-H460 lung; NCI-H522 lung; A549/ATCC NSCLC; 786-0 renal; COLO 205 colon; DU-145 prostate; K-562 leukemia; MALME-3M melanoma; MDA-MB-231 breast; RXF 393 renal; SF-268 CNS; SF-539 CNS; UACC-257 melanoma; M14 melanoma; HCT-15 colon; SF-295 CNS.
Common to all, as to assay: NCI-60 one-dose screen, 48 h (100 = growth as untreated, 0 = no growth, -100 = all killed)
What all share (settings): 10 µM unless noted

As to `Nc1nc(N)c([N+](=O)[O-])c(=O)[nH]1`, the growth in the assay on NCI-H23 lung was 97.8%; with NCI-H226 lung it was 102%; in the assay with NCI-H322M lung, 104%; in the assay with HOP-62 NSCLC, 84.7%; with NCI-H460 lung it was 106%; with NCI-H522 lung, 103%. In addition, the growth was 97.8% with A549/ATCC NSCLC; 110% in the assay with 786-0 renal; 109% in the assay on COLO 205 colon; 113% in the assay on DU-145 prostate; 108% in the assay with K-562 leukemia; 118% in the assay on MALME-3M melanoma. Moreover, the growth is 115% in the assay on MDA-MB-231 breast; 114% with RXF 393 renal; 115% in the assay with SF-268 CNS; 106% with SF-539 CNS; 103% in the assay on UACC-257 melanoma; 106% in the assay with M14 melanoma. Further, in the assay on HCT-15 colon, the growth was 104%.
Take `Nc1ccc(S(=O)(=O)Nc2ncccn2)cc1`: the growth with NCI-H23 lung was 114%; with NCI-H226 lung it was 100%; with NCI-H322M lung, 120%; with HOP-62 NSCLC, 108%; in the assay with NCI-H460 lung, 108%; in the assay on NCI-H522 lung, 106%. The growth with A549/ATCC NSCLC was 100%; in the assay with 786-0 renal, 107%; with COLO 205 colon, 114%; in the assay with DU-145 prostate it was 104%; in the assay on K-562 leukemia, 104%; in the assay with MALME-3M melanoma, 118%. Also, the growth was 98.6% in the assay with MDA-MB-231 breast; 118% in the assay on RXF 393 renal; 108% with SF-268 CNS; 104% in the assay with SF-295 CNS; 105% in the assay with UACC-257 melanoma; 115% in the assay with M14 melanoma. Further, the growth with HCT-15 colon is 99.1%.
`O=C(/C=C/c1cc2ccccc2[nH]c1=O)c1ccc(Cl)cc1`: the growth was 25.7% in the assay on NCI-H23 lung; 40.7% in the assay with NCI-H226 lung; 62.4% in the assay with NCI-H322M lung; 44.4% with HOP-62 NSCLC; 12% with NCI-H460 lung; -57.5% (active) with NCI-H522 lung. For the same compound, the growth with A549/ATCC NSCLC was 42.1%; in the assay with 786-0 renal, 43%; with COLO 205 colon, 49.4%; in the assay on DU-145 prostate, 12.4%; in the assay with K-562 leukemia, 17.1%; with MALME-3M melanoma, 46.4%. Besides, the growth in the assay with MDA-MB-231 breast was 32.2%; in the assay on RXF 393 renal, 12.9%; in the assay with SF-268 CNS, 30.7%; with SF-295 CNS it was 42.7%; with UACC-257 melanoma, 45.3%; with M14 melanoma, 44.7%. Besides, the growth with HCT-15 colon is 41.6%.
Turning to `O=C1C2C3C=CC(O3)C2C(=O)N1Nc1ccccc1` (stereo not drawn), the growth in the assay with NCI-H23 lung is 106%; in the assay with NCI-H226 lung, 109%; in the assay on NCI-H322M lung it was 124%; with HOP-62 NSCLC, 117%; in the assay on NCI-H460 lung it was 112%; in the assay on NCI-H522 lung, 117%. The growth is 103% in the assay with A549/ATCC NSCLC; 107% in the assay with 786-0 renal; 124% in the assay with COLO 205 colon; 112% in the assay with DU-145 prostate; 103% with K-562 leukemia; 120% in the assay on MALME-3M melanoma. Besides, the growth in the assay on MDA-MB-231 breast is 99.8%; in the assay on RXF 393 renal, 119%; in the assay on SF-268 CNS, 102%; in the assay on SF-295 CNS, 107%; in the assay with UACC-257 melanoma it was 104%; in the assay with M14 melanoma, 104%. Further, the growth with HCT-15 colon was 104%.
With `Oc1[nH]c2ccccc2c1/C=c1/ccc2c(c1)N=C(c1cc(F)cc(F)c1)N=2`, the growth is 64.3% in the assay on NCI-H23 lung; 85.4% in the assay on NCI-H226 lung; 83.1% with NCI-H322M lung; 101% with HOP-62 NSCLC; 56.9% with NCI-H460 lung; 59.7% in the assay with NCI-H522 lung. In addition, the growth in the assay on A549/ATCC NSCLC is 66.5%; in the assay on 786-0 renal, 64.2%; in the assay with COLO 205 colon, 96%; with DU-145 prostate it was 72.1%; in the assay on K-562 leukemia, 12.8%; in the assay on MALME-3M melanoma, 101%. The growth in the assay with MDA-MB-231 breast was 53.8%; in the assay on RXF 393 renal it was 78.5%; in the assay on SF-268 CNS it was 80.8%; in the assay on SF-539 CNS, 90.7%; in the assay with UACC-257 melanoma, 98.7%; with M14 melanoma, 58.2%. Moreover, in the assay on HCT-15 colon, the growth was 31.5%.
`CC1CC(C)/C(=N/NC(N)=O)C(C(O)CC2CCC(=O)NC2=O)C1` (stereo not drawn): the growth with NCI-H23 lung was 36.1%; with NCI-H226 lung it was 42.3%; with NCI-H322M lung it was 14.4%; in the assay on HOP-62 NSCLC, 49.3%; with NCI-H460 lung it was 31.7%; in the assay with NCI-H522 lung it was 18%. Moreover, the growth with A549/ATCC NSCLC is 27.7%; with 786-0 renal, 25%; in the assay on COLO 205 colon, 42.1%; in the assay on DU-145 prostate, 37.4%; with K-562 leukemia it was 40.8%; in the assay with MALME-3M melanoma, 35.6%. Further, the growth is 46.9% in the assay with MDA-MB-231 breast; 38.2% in the assay on RXF 393 renal; 34.1% in the assay on SF-268 CNS; -9.66% (active) with SF-295 CNS; 54.9% with UACC-257 melanoma; 34.1% with M14 melanoma. Also, the growth in the assay on HCT-15 colon is 37.8%.
Consider `Cc1cc(CC(=O)O)n(C)c1C(=O)c1ccc(Cl)cc1`, for which the growth in the assay on NCI-H23 lung is 96.3%; with NCI-H226 lung, 95.2%; in the assay with NCI-H322M lung it was 120%; in the assay on HOP-62 NSCLC, 117%; in the assay with NCI-H460 lung, 115%; in the assay with NCI-H522 lung, 101%. The growth is 108% with A549/ATCC NSCLC; 103% in the assay with 786-0 renal; 114% with COLO 205 colon; 125% in the assay on DU-145 prostate; 103% in the assay on K-562 leukemia; 102% with MALME-3M melanoma. Also, the growth in the assay on MDA-MB-231 breast was 109%; in the assay on RXF 393 renal it was 117%; with SF-268 CNS, 114%; in the assay with SF-295 CNS, 93.1%; in the assay with UACC-257 melanoma, 104%; with M14 melanoma, 106%. In the assay with HCT-15 colon, the growth was 103%.
Turning to `COc1ccc(-n2nnc(C(=O)O)c2-c2cc(OC)c(OC)c(OC)c2)cc1`, the growth is 103% in the assay with NCI-H23 lung; 104% with NCI-H226 lung; 108% with NCI-H322M lung; 114% in the assay on HOP-62 NSCLC; 106% in the assay with NCI-H460 lung; 83.6% with NCI-H522 lung. The growth with A549/ATCC NSCLC is 100%; in the assay with 786-0 renal, 99.7%; in the assay on COLO 205 colon it was 104%; in the assay on DU-145 prostate, 116%; with K-562 leukemia, 95.1%; in the assay with MALME-3M melanoma, 112%. Also, the growth is 122% with MDA-MB-231 breast; 105% in the assay with RXF 393 renal; 115% with SF-268 CNS; 103% in the assay on SF-539 CNS; 102% with UACC-257 melanoma; 104% in the assay on M14 melanoma. The growth in the assay on HCT-15 colon is 101%.
`O=c1ccn(C2CCCO2)c(=O)[nH]1` (stereo not drawn): the growth in the assay on NCI-H23 lung was 119%; with NCI-H226 lung, 114%; with NCI-H322M lung it was 117%; in the assay on HOP-62 NSCLC, 107%; with NCI-H460 lung, 106%; in the assay with NCI-H522 lung, 98.5%. In addition, the growth was 95.3% in the assay on A549/ATCC NSCLC; 109% in the assay on 786-0 renal; 118% in the assay on COLO 205 colon; 109% with DU-145 prostate; 105% with K-562 leukemia; 116% with MALME-3M melanoma. Also, the growth in the assay on MDA-MB-231 breast is 107%; in the assay with RXF 393 renal it was 111%; in the assay with SF-268 CNS, 104%; with SF-539 CNS, 91.6%; in the assay with UACC-257 melanoma, 90.9%; with M14 melanoma, 107%. Moreover, the growth with HCT-15 colon was 105%.
For the compound `CCC(C)CC(C)C(=O)c1c(O)ccn(O)c1=O` (stereo not drawn), the growth in the assay with NCI-H23 lung was 25.2%; in the assay with NCI-H226 lung it was 95.8%; in the assay with NCI-H322M lung it was 52.5%; in the assay on HOP-62 NSCLC it was 24%; with NCI-H460 lung, 23.7%; with NCI-H522 lung, 33.2%. Further, the growth is 22.6% in the assay on A549/ATCC NSCLC; 70% with 786-0 renal; 108% in the assay on COLO 205 colon; 42.7% with DU-145 prostate; 18.2% with K-562 leukemia; 42.1% in the assay on MALME-3M melanoma. Also, the growth is 45.3% with MDA-MB-231 breast; 35.4% with RXF 393 renal; 26.4% in the assay with SF-268 CNS; 5.81% (active) in the assay with SF-539 CNS; 27.1% in the assay on UACC-257 melanoma; 15.5% in the assay on M14 melanoma. Moreover, the growth in the assay on HCT-15 colon is 25.3%.
`O=C(/C=C/c1ccc(O)c(O)c1)N1CCN(c2ccc(Cl)cc2)CC1`: the growth with NCI-H23 lung was 62.9%; in the assay with NCI-H226 lung it was 63.8%; with NCI-H322M lung, 85.1%; with HOP-62 NSCLC, 88.2%; with NCI-H460 lung it was 46.4%; in the assay on NCI-H522 lung, -3.39% (active). The growth is 61.2% in the assay with A549/ATCC NSCLC; 73.1% in the assay on 786-0 renal; 71.4% in the assay with COLO 205 colon; 69.4% in the assay with DU-145 prostate; 61.8% in the assay on K-562 leukemia; 66.2% in the assay on MALME-3M melanoma. In addition, the growth in the assay on MDA-MB-231 breast is 59.2%; with RXF 393 renal, 58%; in the assay on SF-268 CNS, 57%; in the assay on SF-539 CNS it was 66.4%; in the assay on UACC-257 melanoma, 81.8%; in the assay with M14 melanoma, 67.8%. The growth in the assay with HCT-15 colon was 48.5%.
In the case of `CN1CCN(CC(=O)Nc2nc3c(s2)Nc2cc(Cl)c(Cl)cc2NC3=O)CC1`, the growth was 106% in the assay on NCI-H23 lung; 96.1% in the assay on NCI-H226 lung; 94.1% in the assay on NCI-H322M lung; 98.3% in the assay with HOP-62 NSCLC; 104% in the assay on NCI-H460 lung; 77% with NCI-H522 lung. Further, the growth with A549/ATCC NSCLC was 95.9%; with 786-0 renal, 99.2%; with COLO 205 colon, 107%; in the assay with DU-145 prostate it was 117%; in the assay on K-562 leukemia it was 81.3%; in the assay on MALME-3M melanoma it was 107%. For the same compound, the growth is 123% in the assay on MDA-MB-231 breast; 111% with SF-268 CNS; 108% in the assay with SF-295 CNS; 107% in the assay with SF-539 CNS; 87.9% with UACC-257 melanoma; 105% in the assay with M14 melanoma. Also, the growth with HCT-15 colon was 104%.
